GLP1R cytotox: qHTS of GLP-1 Receptor Inverse Agonists: Cytotox Screen; 410,000 tested, 0.13% active; Potency, µM (doses to about 38.3 µM), without a hit: top-dose activity change, negative = inhibition, usual class: inhibitors; HEK293 cAMP-luciferase reporter cells, luminescence, 24 h;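 further: loss of luciferase light is scored as toxicity; potency means the concentration at half of the fitted maximal effect; on the % scale 0 is the no-effect control and ±100 the full control effect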
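Step one: seed cells (200 cells/uL, DMEM with 10% Nu serum, 1% pen-strep). Step two: 12-hour incubation at 37 deg C. Step three: pin 23 nL compound, incubate 24 hr. Step four: add luciferase reagent, read luminescence 12 min later.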
mIDH1 inhibitor: qHTS for Inhibitors of mutant isocitrate dehydrogenase 1 (IDH1): qHTS. Isocitrate dehydrogenase [NADP] cytoplasmic (Homo sapiens), O75874. IDH1-R132H enzyme, NADPH consumption, diaphorase/resazurin fluorescence. Potency, µM (doses to about 76.6 µM), inactives show at the highest dose activity change, negative = inhibition, usual class: inhibitors. 390,000 tested, 0.093% active. AID 602179, 2012; further: potency means the concentration at half of the fitted maximal effect; on the % scale 0 is the no-effect control and ±100 the full control effect; nearly all actives have a fitted effect of over 65% in size
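IDH1-R132H (0.5 ug/mL) preincubated 30 min with compound, then NADPH (0.016 mM) and alpha-KG (2 mM) added; 80 min at RT, pH 7.5. Remaining NADPH coupled via diaphorase/resazurin to fluorescence (540/590 nm); concentration-response curves normalized to no-enzyme control.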
GLP1R inv ag: qHTS of GLP-1 Receptor Inverse Agonists (Inhibition Mode); HEK293 GLP-1R CRE-luciferase, luminescence, 24 h; GLP-1R form is constitutively active; AID 624417, 2012; 410,000 tested, 1.6% active; Potency, µM (doses to about 38.3 µM), without a hit: top-dose activity change, negative = inhibition, actives largely listed as inhibitors; Glucagon-like peptide 1 receptor (Homo sapiens), P43220; further: potency means the concentration at half of the fitted maximal effect; on the % scale 0 is the no-effect control and ±100 the full control effect; nearly all actives have a fitted effect of over 55% in size
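Inverse agonists were sought by their lowering of basal cAMP reporter luciferase output in HEK293 cells stably carrying constitutively active human GLP-1R, after 24 h compound treatment.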
GLP-1R agonist: qHTS of GLP-1 Receptor Agonists. HEK293 GLP-1R CRE-luciferase, luminescence, 4-6 h; cells express a hypersensitive GLP-1R form. 380,000 tested, 0.007% active. AID 624172, 2012. Potency, µM (series often up to 45.6 µM), inactives show at the top dose activation, usual class: activators; further: potency means the concentration at half of the fitted maximal effect; % of control where 0% means no effect
LDHA inh: qHTS assay for inhibitors of human lactate dehydrogenase; L-lactate dehydrogenase A chain (Homo sapiens), P00338; purified LDHA, NADH/diaphorase-resazurin fluorescence; hits give low values; 480,000 tested, 0.15% active; AID 1347041, 2019; activity change, % (values are at about 110 or 230 µM); in the data active means activity change below about -30%; inconclusive means mostly about -25% to -30%;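 further: plate controls were DMSO wells for no effect and wells without enzyme for full effect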
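Enzyme activity of human lactate dehydrogenase 5 (2 nM; 0.06 mM NADH, 0.2 mM pyruvate, 5 min, RT) is measured via a resazurin/diaphorase fluorescence readout of residual NADH.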
PTHR1 ag: qHTS for PTHR1 Agonists: Primary Screen; Parathyroid hormone/parathyroid hormone-related peptide receptor (Homo sapiens), Q03431; 410,000 tested, 0.075% active; HEK293 GP2 PTHR1 cells, GloSensor cAMP luminescence, 1 h; Potency, µM (doses to about 115 µM), for inactives: top-dose activation, actives largely listed as activators; AID 743266, 2014; further: potency means the concentration at half of the fitted maximal effect; nearly all actives have a fitted effect of over 55% in size
Target sequence (Q03431 whole entry, looked up): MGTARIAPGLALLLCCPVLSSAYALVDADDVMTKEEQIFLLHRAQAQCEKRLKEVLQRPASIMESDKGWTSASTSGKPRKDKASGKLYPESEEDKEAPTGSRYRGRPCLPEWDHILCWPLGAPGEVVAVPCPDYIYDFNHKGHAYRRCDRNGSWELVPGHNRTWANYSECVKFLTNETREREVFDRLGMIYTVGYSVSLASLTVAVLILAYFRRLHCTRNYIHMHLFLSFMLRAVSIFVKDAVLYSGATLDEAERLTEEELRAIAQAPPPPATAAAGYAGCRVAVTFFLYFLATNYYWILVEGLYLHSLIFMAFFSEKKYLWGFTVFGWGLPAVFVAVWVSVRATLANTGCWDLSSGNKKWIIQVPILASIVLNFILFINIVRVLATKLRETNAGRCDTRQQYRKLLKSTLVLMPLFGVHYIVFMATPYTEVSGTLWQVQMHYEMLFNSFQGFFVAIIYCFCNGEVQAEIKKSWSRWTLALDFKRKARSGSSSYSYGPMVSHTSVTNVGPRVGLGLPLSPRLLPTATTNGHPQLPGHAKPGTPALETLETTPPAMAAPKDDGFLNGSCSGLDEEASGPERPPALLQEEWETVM
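HEK-293-derived GP2 cells expressing PTHR1 and a GloSensor cAMP reporter, 3,000/well, plated overnight, given luciferin plus IBMX (each 0.5 mM as added) for 1 h at 37 °C, then compound for 1 h at 37 °C. Luminescence was read after 15 min at room temperature.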
Starred values were filed as active, the others as inactive; i = inactive; u = inconclusive; x = no result shown; [ ] = dose if it differs, or a comment. Sampled rows, rich in hits. Any-hit rate of the full collection: about 1.7%. Unless noted, the call rests on the fitted dose curve; in most records, active means well fitted curve in the direction sought with a large enough effect; inconclusive means small, poorly fitted or top-dose-only effect, or another doubt; inactive means no such curve, though single readings can be large; an effect the other way counts as inactive or inconclusive.

SMILES	GLP1R cytotox	mIDH1 inhibitor	GLP1R inv ag	GLP-1R agonist	LDHA inh	PTHR1 ag
Clc1ccccc1CSc1nc2ccncc2[nH]1	-2.7%	-3.6%	-1.6%	5.0%	-2.9	-43.1%
CC1(C)SC(=S)N(/N=C/c2ccc(O)cc2)C1N(O)C(=O)Nc1ccc([N+](=O)[O-])cc1 (stereo unspecified)	-27.5%	8.6%	2.82µM*	-21.8%	-4.1	-37.1%[57.5 µM]
NCc1ccc(C(F)(F)F)cc1	x	x	x	x	1.4	x
O=C(Oc1cccccc1=O)c1ccccc1	u	1.4%	10µM*	-2.5%	1.1	i
OC(CCCC(O)c1ccccc1)c1ccccc1 (stereo unspecified)	3.8%	4.6%	-15.5%	-4.1%	-5.5	i
O=C(O)c1cccc(-c2cccc(F)c2)c1	x	x	x	x	-10.9	x
Cc1cccc2cc(C#N)c(NCCNS(=O)(=O)c3ccccc3)nc12	6.4%	2.0%	7.1%	6.1%	-2.2	i
CSc1ccccc1NC(=O)CSCc1ccc(C)cc1	-27.7%	11.1%	5.01µM*	10.0%	-5.1	i
CCOc1ccc(S(=O)(=O)NC2CCCCC2C)cc1 (stereo unspecified)	4.2%	9.7%	10µM*	-2.8%	-0.7	-26.5%
O=C(Nc1ccc(Cl)cc1)NC1CCCCC1	3.4%	-0.1%	-1.6%	3.6%	-3.3	-20.5%
CN(C)S(=O)(=O)N1CCC(Oc2cccc(C(=O)NCCC3=CCCCC3)c2)CC1	-25.0%	9.7%	10µM*	-14.0%	-9.1	-95.0%
Cc1cccc2sc(NC(=O)C3CSC4(C)CCC(=O)N34)nc12 (stereo unspecified)	-2.3%	-0.6%	7.08µM*	1.4%	-1.2	-27.6%
Cc1ccc(C(C)C)c(OCCNC(=O)c2cncc(Br)c2)c1	25.8%	2.5%	10µM*	-2.5%	3.0	-45.8%[57.5 µM]
Cc1cc(C)c(S(C)(=O)=O)c(Oc2cccc(Cl)c2)n1	-3.2%	2.6%	4.8%	0.1%	-1.7	i
O=C(Nc1ccc(OC(F)(F)F)cc1)Nc1cccc([N+](=O)[O-])c1	5.62µM*	7.2%	2.51µM*	-14.8%	-5.3	-34.9%
CCNC(=O)C1CCCc2c1[nH]c1ccc(Cl)cc21 (stereo unspecified)	0.2%[7.66 µM]	1.3%	1.2%[7.66 µM]	2.4%	-10.0	-47.9%
CCOc1ccc(N(C)S(=O)(=O)c2ccc(C)c(C(=O)NCCc3ccc(OC)cc3)c2)cc1	-4.8%	1.1%	10µM*	-2.0%	-0.4	-12.0%
O=C(CSc1cn(CCNC(=O)c2ccccc2F)c2ccccc12)Nc1ccc(F)cc1	-15.7%	-2.5%	u	-0.8%	-4.1	-4.0%
Oc1cccc(/C=N/Nc2cc(N3CCOCC3)nc(N3CCOCC3)n2)c1	8.5%	0.1%	3.55µM*	-0.7%	8.0	i
COc1cccc(C2CCCN2Cc2nc(-c3cccc(Cl)c3)no2)c1 (stereo unspecified)	x	x	x	x	-2.8	x
Cc1ccc(N2CC(c3nc(-c4ccccc4C)no3)CC2=O)cc1 (stereo unspecified)	x	x	x	x	-6.0	x
COCCn1c(SCc2ccc(Cl)cc2Cl)nnc1-c1ccncc1	x	x	x	x	-1.6	x
CCOC(=O)/C(=N/Nc1ccc(OC)cc1)N1CCCc2ccccc21	-0.2%	42.6%	4.47µM*	-7.0%	3.7	-15.1%
O=C(Nc1ccccc1SC1CCCC1)c1ccco1	x	x	x	x	4.2	x
CC(=O)OC1C2CCC1C([N+]1(C)CCCCC1)CC2 (stereo unspecified)	20.2%	-5.7%	12.0%	3.1%	-33.9*	i
SMILES	GLP1R cytotox	mIDH1 inhibitor	GLP1R inv ag	GLP-1R agonist	LDHA inh	PTHR1 ag
CC(C)CNc1nc2ccccc2nc1S(=O)(=O)Cc1ccc(Cl)cc1	x	x	x	x	8.8	x
CC1(C)Cc2c(sc(NC(=O)c3ccco3)c2C(=O)O)CO1	-1.9%	6.8%	1.2%	2.0%	-34.5*	-15.2%[57.5 µM]
CN[C@H]1C[C@H]2c3[nH]c4ccc(-c5ccc(OC)cc5)cc4c3CCN2C(=O)[C@H]1[C@H](C)O	u	12.6%	5.62µM*	-4.5%	3.7	-16.5%
O=C(/C=C/c1ccc(Cl)cc1)N1CCN(c2c(Cl)cccc2[N+](=O)[O-])CC1	9.5%	-3.5%	u	10.4%	-3.7	-22.7%
CCC(C)(c1nnnn1-c1c(C)cccc1C)N(N=O)c1ccccc1Cl (stereo unspecified)	-5.7%	10.8%	7.94µM*	-3.1%	-0.1	-22.4%
Cc1c(C)n(CCCN(C)C)c2ncnc(NC3CCCCC3)c12	-30.2%	-9.2%	3.98µM*	32.9%	-2.0	i
O=C(CN(Cc1ccco1)C(=O)c1ccc([N+](=O)[O-])cc1)Nc1ccccc1C(F)(F)F	-10.7%	2.6%	-6.2%	-6.5%	0.2	-18.2%
COc1ccc(-n2cc(CN3CCCC3)c(-c3cccc(F)c3)n2)cc1	u	0.0%	u	14.7%	-1.8	u
C=CCN(CC=C)Cc1c(C)[nH]c2c(C)cccc2c1=O	x	x	x	x	-2.1	x
Cc1sc(NC(=O)CN2CCCCC2)nc1-c1ccccc1	x	x	x	x	9.5	x
O=C(NCCn1cc(SCc2ccc(C(F)(F)F)cc2)c2ccccc21)c1cccs1	-7.8%	8.5%	11.2µM*	-5.3%	3.4	-38.4%
O=C(CNc1ccc(C(F)(F)F)cc1)Nc1cccc(S(=O)(=O)N2CCCCC2)c1	-20.3%	2.4%	3.98µM*	-3.3%	-1.0	-52.8%
O=C(NCCOc1nc(N2CCOCC2)nc(N2CCOCC2)n1)Nc1ccccc1	20.1%	-2.8%	45.4%	2.3%	-4.3	i
CCOC(=O)C(=CNc1ccc(Cl)cn1)C(=O)OCC	0.7%	4.4%	41.5%	11.9%	-11.4	-2.3%
O=S(=O)(NCCSc1ccccc1)c1ccc(F)cc1	19.5%	8.2%	10µM*	12.7%	-0.2	i
O=C(c1cc(S(=O)(=O)NC2CC2)c(Cl)cc1Cl)N1CCN(c2ccccc2O)CC1	x	x	x	x	13.0	x
CCC(Sc1nnc(-c2ccc(C)c(Cl)c2)n1CC)C(=O)Nc1nccs1 (stereo unspecified)	0.1%	9.5%	6.31µM*	6.7%	-0.8	-41.2%
COc1ccc(/C=N/Nc2nccnc2Cl)cc1	u	7.6%	11.2µM*	-6.0%	-4.6	-51.2%
COc1ccc(C(=O)/C(=C/O)N=Nc2ccc(F)cc2)cc1	u	4.6%	10µM*	8.0%	3.1	-11.9%
CCN(c1ccccc1)S(=O)(=O)c1ccc(NCC2COc3ccccc3O2)nc1 (stereo unspecified)	-8.7%	1.7%	5.01µM*	4.5%	7.7	-22.1%[57.5 µM]

Source: PubChem
